# Measured values published in PubChem BioAssay (EPA / NIEHS).
# Where “and” joins values, the source holds several entries; their conditions need not be identical. Equal values may be shown once. Inconclusive results are not listed. Calls of active or inactive are those of the source. How the source made its calls: active means hit-call score of the fitted dose curve at least 0.9, where 1 is the maximum; inconclusive means response in the unintended direction; inactive means score below 0.9.
# Experiments:
# [1] = target: Cellular tumor antigen p53 (Homo sapiens) (UniProt P04637); test: TOX21_p53_BLA_p5_ratio: Tox21 HCT-116 p53 Agonism Beta-lactamase Assay, Ratio, Phase 5 (AID 2283599)
# Outline: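 Beta-lactamase reporter ratio (blue 460 nm over green 530 nm, 405 nm excitation) after 2 h CCF4-AM loading, in HCT-116 cells exposed 16 h at 37 C to compounds pinned at 217-fold dilution. Increases relative to DMSO baseline scored.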
# [2] = TOX21_p53_BLA_p5_viability: Viability Assessment in the Tox21 HCT-116 p53 Agonism Beta-lactamase Assay, Phase 5 (AID 2283600)
# Outline: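 Viability is taken from cellular ATP content, measured by luciferase luminescence in the same wells after the beta-lactamase ratio read. Cells are seeded at 4000 per well and exposed to DMSO-dissolved compounds, diluted 217-fold, for 16 h.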
# [3] = target: Cellular tumor antigen p53 (Homo sapiens) (UniProt P04637); test: TOX21_p53_BLA_p4_ratio: Tox21 HCT-116 p53 Agonism Beta-lactamase Assay, Ratio, Phase 4 (AID 2283601)
# Outline: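 Signal is the blue/green (460nm/530nm) ratio of cleaved versus uncleaved CCF4-AM substrate, read after 2 h substrate loading. Cells were HCT116 carrying the p53-responsive beta-lactamase reporter, dosed 16 h at 37C, 5% CO2; CellTiter-Glo measured in parallel.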
# Cellular tumor antigen p53 (Homo sapiens), sequence (P04637 whole entry, looked up): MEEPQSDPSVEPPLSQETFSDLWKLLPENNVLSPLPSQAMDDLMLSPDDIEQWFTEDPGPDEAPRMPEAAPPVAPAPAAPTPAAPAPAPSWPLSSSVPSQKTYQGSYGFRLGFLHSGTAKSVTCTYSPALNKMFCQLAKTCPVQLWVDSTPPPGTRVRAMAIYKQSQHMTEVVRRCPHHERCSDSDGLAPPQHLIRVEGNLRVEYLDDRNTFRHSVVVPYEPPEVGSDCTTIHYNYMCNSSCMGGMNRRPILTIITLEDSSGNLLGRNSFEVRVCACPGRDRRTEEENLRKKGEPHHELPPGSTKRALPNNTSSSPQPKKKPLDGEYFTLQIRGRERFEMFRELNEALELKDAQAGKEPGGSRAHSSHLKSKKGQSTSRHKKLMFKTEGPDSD
compound,measurement,setting,value
CC(=Cc1ccccc1)[N+](=O)[O-],outcome,[1],inactive
same,outcome,[2],inactive
same,outcome,[3],inactive
O=C(O)CC(O)(CC(=O)O)C(=O)O,outcome,[1],inactive
same,outcome,[2],inactive
same,outcome,[3],inactive
Cc1cccc(N=Nc2ccc(N(C)C)cc2)c1,outcome,[1],inactive
same,outcome,[3],inactive
O=C1c2ccccc2C(=O)C1C(=O)C(c1ccccc1)c1ccc(Cl)cc1 (configuration not stated),outcome,[1],inactive
same,outcome,[2],inactive
same,outcome,[3],inactive
O=NN1CCCCCCC1,outcome,[1],inactive
same,outcome,[2],inactive
same,outcome,[3],inactive
CCCCCCCCCCCCCCC(Br)C(=O)O (configuration not stated),AC50,[1],70.6 µM (active)
same,AC50,[2],70.3 µM (active)
same,outcome,[3],inactive
CCOc1cc(C=O)ccc1O,outcome,[1],inactive
same,outcome,[2],inactive
same,outcome,[3],inactive
O=[N+]([O-])c1cc([As](=O)(O)O)ccc1O,outcome,[1],inactive
same,outcome,[2],inactive
same,outcome,[3],inactive
CCCCCCCCCCCCBr,outcome,[1],inactive
same,outcome,[2],inactive
same,outcome,[3],inactive
C[C@H]1C(=O)O[C@@H]2CCN3CC=C(COC(=O)[C@](C)(O)[C@]1(C)O)[C@H]23,outcome,[1],inactive
same,outcome,[2],inactive
same,outcome,[3],inactive
C=CCN=C=S,outcome,[1],inactive
same,outcome,[2],inactive
same,outcome,[3],inactive
Nc1ccc(Br)cc1,outcome,[1],inactive
same,outcome,[2],inactive
same,outcome,[3],inactive
N#CCC#N,outcome,[1],inactive
same,outcome,[2],inactive
same,outcome,[3],inactive
CCOC(=O)OC1=C(c2cc(C)ccc2C)C(=O)NC12CCC(OC)CC2 (configuration not stated),AC50,[1],26.3 µM (active)
same,outcome,[2],inactive
same,AC50,[3],54.7 µM (active)
COC(=O)c1cc(Oc2ccc(Cl)cc2Cl)ccc1[N+](=O)[O-],outcome,[1],inactive
same,outcome,[3],inactive
C=CC(=O)OCC(COC(=O)C=C)(COC(=O)C=C)COC(=O)C=C,outcome,[1],inactive
same,AC50,[2],21.3 µM (active)
same,AC50,[3],46.1 µM (active)
c1ccc(-c2cccc(-c3ccccc3)c2)cc1,outcome,[1],inactive
same,outcome,[3],inactive
Cc1c([N+](=O)[O-])c(C)c([N+](=O)[O-])c(C(C)(C)C)c1[N+](=O)[O-],outcome,[1],inactive
same,outcome,[2],inactive
same,outcome,[3],inactive
Brc1ccc(Br)cc1,outcome,[1],inactive
same,outcome,[2],inactive
same,outcome,[3],inactive
N#Cc1ccncc1,outcome,[1],inactive
same,outcome,[2],inactive
same,outcome,[3],inactive
C#C[C@]1(O)CC[C@H]2[C@@H]3CCC4=CC(=O)CC[C@]4(C)[C@H]3CC[C@@]21C,outcome,[1],inactive
same,outcome,[2],inactive
same,outcome,[3],inactive
O=[N+]([O-])c1c2ccccc2cc2ccccc12,outcome,[1],inactive
same,outcome,[2],inactive
same,outcome,[3],inactive
CC(C)[C@H](C(=O)OC(C#N)c1cccc(Oc2ccccc2)c1)c1ccc(OC(F)F)cc1 (some centres not stated),outcome,[1],inactive
same,outcome,[2],inactive
same,outcome,[3],inactive
Nc1cccnc1,outcome,[1],inactive
same,outcome,[3],inactive
O=C(NC(=O)c1c(F)cccc1F)Nc1cc(Cl)c(Oc2ncc(C(F)(F)F)cc2Cl)c(Cl)c1,AC50,[1],13.7 µM (active)
same,outcome,[2],inactive
same,AC50,[3],15.6 µM (active)
Clc1cnc(Oc2ccc(Oc3ncc(Cl)cc3Cl)cc2)c(Cl)c1,outcome,[1],inactive
same,outcome,[2],inactive
same,outcome,[3],inactive
COP(=S)(OC)Oc1cc(Cl)c(I)cc1Cl,outcome,[1],inactive
same,outcome,[2],inactive
same,AC50,[3],87.3 µM (active)
C=C(C)C(=O)OCC(CC)CCCC (configuration not stated),outcome,[1],inactive
same,outcome,[3],inactive
CC(C)CC(C)(c1ccc(O)cc1)c1ccc(O)cc1,AC50,[1],84.6 µM (active) and 86.8 µM (active)
same,AC50,[2],71.2 µM (active) and 81.4 µM (active)
same,AC50,[3],40.9 µM (active) and 55 µM (active)
